Reference: the supplement of paper PMC7411054
Structures can show the parent of a compound that is named as a salt.

What was measured:
Experiment in all cases: phenotypically active (imaging signature differs from DMSO and reproducible) at any of 0.3-9 uM (binary (1 = active, 0 = inactive)); higher = active
Settings in all cases: treatment time: 24 h
A549-ACTB-RAB5A = tested on: A549-ACTB-RAB5A
Procedure, shortened: (§1)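 Live-cell features were measured per well and normalised to solvent control wells after fifteen gene-edited A549, HepG2 and WPMY1 reporter lines had been treated for 24 h at 0.3, 1, 3 or 9 µM in four wells each. A condition was deviating when ≥3 of 4 wells sat beyond the 95th percentile of control Euclidean distances. It was reproducible when the median replicate Pearson correlation exceeded the 95th percentile of non-replicates. Phenotypic activity demanded both.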

A549-CANX-COX4 = tested on: A549-CANX-COX4
Procedure, shortened: as §1

A549-GM130-SQSTM1 = tested on: A549-GM130-SQSTM1
Procedure, shortened: as §1

A549-TP53BP1-CLTA = tested on: A549-TP53BP1-CLTA
Procedure, shortened: as §1

A549-TUBA1B-RELA = tested on: A549-TUBA1B-RELA
Procedure, shortened: as §1

HepG2-ACTB-RAB5A = tested on: HepG2-ACTB-RAB5A
Procedure, shortened: as §1

HepG2-CANX-COX4 = tested on: HepG2-CANX-COX4
Procedure, shortened: as §1

HepG2-GM130-SQSTM1 = tested on: HepG2-GM130-SQSTM1
Procedure, shortened: as §1

HepG2-TP53BP1-CLTA = tested on: HepG2-TP53BP1-CLTA
Procedure, shortened: as §1

HepG2-TUBA1B-RELA = tested on: HepG2-TUBA1B-RELA
Procedure, shortened: as §1

WPMY1-ACTB-RAB5A = tested on: WPMY1-ACTB-RAB5A
Procedure, shortened: as §1

WPMY1-CANX-COX4 = tested on: WPMY1-CANX-COX4
Procedure, shortened: as §1

WPMY1-GM130-SQSTM1 = tested on: WPMY1-GM130-SQSTM1
Procedure, shortened: as §1

WPMY1-TP53BP1-CLTA = tested on: WPMY1-TP53BP1-CLTA
Procedure, shortened: as §1

WPMY1-TUBA1B-RELA = tested on: WPMY1-TUBA1B-RELA
Procedure, shortened: as §1

Measured: phenotypically active

CS(=O)(=O)OCCCCOS(C)(=O)=O [busulfan]
inactive: A549-ACTB-RAB5A 0 | A549-CANX-COX4 0 | A549-GM130-SQSTM1 0 | A549-TP53BP1-CLTA 0 | A549-TUBA1B-RELA 0 | HepG2-ACTB-RAB5A 0 | HepG2-CANX-COX4 0 | HepG2-GM130-SQSTM1 0 | HepG2-TP53BP1-CLTA 0 | HepG2-TUBA1B-RELA 0 | WPMY1-ACTB-RAB5A 0 | WPMY1-CANX-COX4 0 | WPMY1-GM130-SQSTM1 0 | WPMY1-TP53BP1-CLTA 0 | WPMY1-TUBA1B-RELA 0

CCN(CC)C(C)CN1c2ccccc2Sc2ccccc21 (stereo not given) [profenamine]
inactive: A549-ACTB-RAB5A 0 | A549-CANX-COX4 0 | A549-GM130-SQSTM1 0 | A549-TP53BP1-CLTA 0 | A549-TUBA1B-RELA 0 | HepG2-ACTB-RAB5A 0 | HepG2-CANX-COX4 0 | HepG2-GM130-SQSTM1 0 | HepG2-TP53BP1-CLTA 0 | HepG2-TUBA1B-RELA 0 | WPMY1-ACTB-RAB5A 0 | WPMY1-CANX-COX4 0 | WPMY1-GM130-SQSTM1 0 | WPMY1-TP53BP1-CLTA 0 | WPMY1-TUBA1B-RELA 0

NS(=O)(=O)c1cc2c(cc1Cl)N=CNS2(=O)=O [chlorothiazide]
inactive: A549-ACTB-RAB5A 0 | A549-CANX-COX4 0 | A549-GM130-SQSTM1 0 | A549-TP53BP1-CLTA 0 | A549-TUBA1B-RELA 0 | HepG2-ACTB-RAB5A 0 | HepG2-CANX-COX4 0 | HepG2-GM130-SQSTM1 0 | HepG2-TP53BP1-CLTA 0 | HepG2-TUBA1B-RELA 0 | WPMY1-ACTB-RAB5A 0 | WPMY1-CANX-COX4 0 | WPMY1-GM130-SQSTM1 0 | WPMY1-TP53BP1-CLTA 0 | WPMY1-TUBA1B-RELA 0

CC[N@@+]1(C)[C@@H]2CC[C@H]1C[C@@H](OC(=O)[C@]1(c3ccccc3)CC[C@H](C(=O)O[C@H]3C[C@H]4CC[C@@H](C3)[N@+]4(C)CC)c3ccccc31)C2 [beta- Belladonnine dichloroethylate]
inactive: A549-ACTB-RAB5A 0 | A549-CANX-COX4 0 | A549-GM130-SQSTM1 0 | A549-TP53BP1-CLTA 0 | A549-TUBA1B-RELA 0 | HepG2-ACTB-RAB5A 0 | HepG2-CANX-COX4 0 | HepG2-GM130-SQSTM1 0 | HepG2-TP53BP1-CLTA 0 | HepG2-TUBA1B-RELA 0 | WPMY1-ACTB-RAB5A 0 | WPMY1-CANX-COX4 0 | WPMY1-GM130-SQSTM1 0 | WPMY1-TP53BP1-CLTA 0 | WPMY1-TUBA1B-RELA 0

O=C(Cn1ccnc1[N+](=O)[O-])NCc1ccccc1 [benznidazole]
inactive: A549-ACTB-RAB5A 0 | A549-CANX-COX4 0 | A549-GM130-SQSTM1 0 | A549-TP53BP1-CLTA 0 | A549-TUBA1B-RELA 0 | HepG2-ACTB-RAB5A 0 | HepG2-CANX-COX4 0 | HepG2-GM130-SQSTM1 0 | HepG2-TP53BP1-CLTA 0 | HepG2-TUBA1B-RELA 0 | WPMY1-ACTB-RAB5A 0 | WPMY1-CANX-COX4 0 | WPMY1-GM130-SQSTM1 0 | WPMY1-TP53BP1-CLTA 0 | WPMY1-TUBA1B-RELA 0

CCCc1nc(C(C)(C)O)c(C(=O)OCc2oc(=O)oc2C)n1Cc1ccc(-c2ccccc2-c2nnn[nH]2)cc1 [olmesartan-medoxomil]
inactive: A549-ACTB-RAB5A 0 | A549-CANX-COX4 0 | A549-GM130-SQSTM1 0 | A549-TP53BP1-CLTA 0 | A549-TUBA1B-RELA 0 | HepG2-ACTB-RAB5A 0 | HepG2-CANX-COX4 0 | HepG2-GM130-SQSTM1 0 | HepG2-TP53BP1-CLTA 0 | HepG2-TUBA1B-RELA 0 | WPMY1-ACTB-RAB5A 0 | WPMY1-CANX-COX4 0 | WPMY1-GM130-SQSTM1 0 | WPMY1-TP53BP1-CLTA 0 | WPMY1-TUBA1B-RELA 0

N=C(N)NC(=O)Cc1c(Cl)cccc1Cl [guanfacine]
inactive: A549-ACTB-RAB5A 0 | A549-CANX-COX4 0 | A549-GM130-SQSTM1 0 | A549-TP53BP1-CLTA 0 | A549-TUBA1B-RELA 0 | HepG2-ACTB-RAB5A 0 | HepG2-CANX-COX4 0 | HepG2-GM130-SQSTM1 0 | HepG2-TP53BP1-CLTA 0 | HepG2-TUBA1B-RELA 0 | WPMY1-ACTB-RAB5A 0 | WPMY1-CANX-COX4 0 | WPMY1-GM130-SQSTM1 0 | WPMY1-TP53BP1-CLTA 0 | WPMY1-TUBA1B-RELA 0

O=C1CN2Cc3c(ccc(Cl)c3Cl)N=C2N1 [Anagrelide hydrochloride]
inactive: A549-ACTB-RAB5A 0 | A549-CANX-COX4 0 | A549-GM130-SQSTM1 0 | A549-TP53BP1-CLTA 0 | A549-TUBA1B-RELA 0 | HepG2-ACTB-RAB5A 0 | HepG2-CANX-COX4 0 | HepG2-GM130-SQSTM1 0 | HepG2-TP53BP1-CLTA 0 | HepG2-TUBA1B-RELA 0 | WPMY1-ACTB-RAB5A 0 | WPMY1-CANX-COX4 0 | WPMY1-GM130-SQSTM1 0 | WPMY1-TP53BP1-CLTA 0 | WPMY1-TUBA1B-RELA 0

CC1=CC(=O)CC(C)(C)C1(O)/C=C/C(C)=C\C(=O)O (mixture of isomers) [(+/-)-2-cis-4-trans-Abscisic acid]
inactive: A549-ACTB-RAB5A 0 | A549-CANX-COX4 0 | A549-GM130-SQSTM1 0 | A549-TP53BP1-CLTA 0 | A549-TUBA1B-RELA 0 | HepG2-ACTB-RAB5A 0 | HepG2-CANX-COX4 0 | HepG2-GM130-SQSTM1 0 | HepG2-TP53BP1-CLTA 0 | HepG2-TUBA1B-RELA 0 | WPMY1-ACTB-RAB5A 0 | WPMY1-CANX-COX4 0 | WPMY1-GM130-SQSTM1 0 | WPMY1-TP53BP1-CLTA 0 | WPMY1-TUBA1B-RELA 0

O=C(O)CCN(O)C(=O)CCCCCCCCC1CC1
inactive: A549-ACTB-RAB5A 0 | A549-CANX-COX4 0 | A549-GM130-SQSTM1 0 | A549-TP53BP1-CLTA 0 | A549-TUBA1B-RELA 0 | HepG2-ACTB-RAB5A 0 | HepG2-CANX-COX4 0 | HepG2-GM130-SQSTM1 0 | HepG2-TP53BP1-CLTA 0 | HepG2-TUBA1B-RELA 0 | WPMY1-ACTB-RAB5A 0 | WPMY1-CANX-COX4 0 | WPMY1-GM130-SQSTM1 0 | WPMY1-TP53BP1-CLTA 0 | WPMY1-TUBA1B-RELA 0

C=C(C)[C@@H]1CC[C@]2(C(=O)O)CC[C@]3(C)[C@H](CC[C@@H]4[C@@]5(C)CC[C@H](O)C(C)(C)[C@@H]5CC[C@]43C)[C@@H]12 [betulinic-acid]
inactive: A549-ACTB-RAB5A 0 | A549-CANX-COX4 0 | A549-GM130-SQSTM1 0 | A549-TP53BP1-CLTA 0 | A549-TUBA1B-RELA 0 | HepG2-ACTB-RAB5A 0 | HepG2-CANX-COX4 0 | HepG2-GM130-SQSTM1 0 | HepG2-TP53BP1-CLTA 0 | HepG2-TUBA1B-RELA 0 | WPMY1-ACTB-RAB5A 0 | WPMY1-CANX-COX4 0 | WPMY1-GM130-SQSTM1 0 | WPMY1-TP53BP1-CLTA 0 | WPMY1-TUBA1B-RELA 0

Cc1cccc(Nc2ccccc2C(=O)O)c1C [mefenamic-acid]
inactive: A549-ACTB-RAB5A 0 | A549-CANX-COX4 0 | A549-GM130-SQSTM1 0 | A549-TP53BP1-CLTA 0 | A549-TUBA1B-RELA 0 | HepG2-ACTB-RAB5A 0 | HepG2-CANX-COX4 0 | HepG2-GM130-SQSTM1 0 | HepG2-TP53BP1-CLTA 0 | HepG2-TUBA1B-RELA 0 | WPMY1-ACTB-RAB5A 0 | WPMY1-CANX-COX4 0 | WPMY1-GM130-SQSTM1 0 | WPMY1-TP53BP1-CLTA 0 | WPMY1-TUBA1B-RELA 0

CC(COc1ccccc1)N(CCCl)Cc1ccccc1 (stereo not given) [phenoxybenzamine]
inactive: A549-ACTB-RAB5A 0 | A549-CANX-COX4 0 | A549-GM130-SQSTM1 0 | A549-TP53BP1-CLTA 0 | A549-TUBA1B-RELA 0 | HepG2-ACTB-RAB5A 0 | HepG2-CANX-COX4 0 | HepG2-GM130-SQSTM1 0 | HepG2-TP53BP1-CLTA 0 | HepG2-TUBA1B-RELA 0 | WPMY1-ACTB-RAB5A 0 | WPMY1-CANX-COX4 0 | WPMY1-GM130-SQSTM1 0 | WPMY1-TP53BP1-CLTA 0 | WPMY1-TUBA1B-RELA 0
